Screens as filed in PubChem.
Shown are actives, neighbours in structure and some others; about 0.76% of the full set was active somewhere.
MRP-1 activ: activates MRP-1; H69AR cells + doxorubicin, viability rescue, CellTiter-Glo; viability increase, % at 10 µM; 140,000 compounds, 0.61% hits;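 active means viability gain under doxorubicin at or above a set limit, the compound median plus 3 SD, cut at about 4.7% in these data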;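 further: MRP-1 overexpressing cells given doxorubicin 25 µM after compound pretreatment; 18-22 h compound pretreatment then 72 h with doxorubicin before readout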
MRP reversal: reverses drug resistance mediated by MRP; 85,000 compounds, 0.04% hits; AID 602; H69AR cells + 2 uM doxorubicin, CellTiter-Glo, 72 h; differential viability (reversal), % at 10 µM;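 active means viability drop by adding the cancer drug above about 55%, with treated viability meeting a 40% cutoff, limit read from the data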;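 further: larger differential means the compound sensitizes cells more to doxorubicin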
sEH inh: soluble epoxide hydrolase (human) inhibition | P34913 | recombinant human sEH enzymatic activity assay | 91,000 compounds, 0.34% hits | inhibition, % at 2 µM; in the data active means inhibition above about 80%
Target sequence (P34913 whole entry, looked up): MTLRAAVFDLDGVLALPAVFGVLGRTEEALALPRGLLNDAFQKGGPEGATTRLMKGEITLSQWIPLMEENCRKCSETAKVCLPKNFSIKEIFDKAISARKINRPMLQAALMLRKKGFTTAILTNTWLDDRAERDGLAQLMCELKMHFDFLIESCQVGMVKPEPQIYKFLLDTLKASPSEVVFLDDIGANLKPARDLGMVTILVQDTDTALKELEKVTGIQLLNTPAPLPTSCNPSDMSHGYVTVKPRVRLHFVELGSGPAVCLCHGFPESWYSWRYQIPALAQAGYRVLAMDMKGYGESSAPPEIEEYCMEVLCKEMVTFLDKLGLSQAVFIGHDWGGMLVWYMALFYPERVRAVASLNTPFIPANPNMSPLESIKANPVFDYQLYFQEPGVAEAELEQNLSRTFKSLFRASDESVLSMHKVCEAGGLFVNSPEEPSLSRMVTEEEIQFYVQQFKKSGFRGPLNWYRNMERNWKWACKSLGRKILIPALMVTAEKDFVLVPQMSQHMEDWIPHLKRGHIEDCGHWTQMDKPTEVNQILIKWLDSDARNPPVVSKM
sEH activator: increases human soluble epoxide hydrolase activity; P34913; purified human sEH enzymatic activity, activator screen; activation, % at 2 µM; 91,000 compounds, 0.04% hits; AID 717; in the data active means activation above about 37%
Large screens that a line does not name were inactive.

COc1cccc(-c2csc(N3CCN(C(=O)NC45CC6CC(CC(C6)C4)C5)CC3)n2)c1	sEH inh 82
Cn1c(=O)c2c(nc(CN3CCN(c4ccccc4)CC3)n2Cc2ccccc2Cl)n(C)c1=O	none
COc1ccccc1NS(=O)(=O)c1cccc(C(=O)N/N=C2\CC(=O)CC(C)(C)C2)c1	none (no result: MRP reversal, sEH inh, sEH activator)
CCN=C1SC(CC(=O)NCCc2ccc(OC)cc2)C(=O)N1CC (stereo unspecified)	none (no result: MRP reversal)
COc1ccc(NC2=Nc3ccccc3N3C2=Nc2c(c(C)nn2-c2ccc(C)cc2)C3c2cccnc2)cc1 (stereo unspecified)	MRP-1 activ 8.8
CCC(C)c1ccc(O)c(NC(=O)c2ncn[nH]2)c1 (stereo unspecified)	MRP-1 activ 5.3
O=C(/C=C(/c1ccc(Cl)cc1)n1cncn1)c1ccccc1	none (no result: MRP reversal, sEH inh, sEH activator)
Cc1ccc2nc(NC(=O)CSc3nncc(=O)n3N)sc2c1	none (no result: MRP reversal, sEH inh, sEH activator)
O=C(Nc1ncn[nH]1)c1cc(S(=O)(=O)Nc2ccc(Cl)cc2)ccc1Cl	none (no result: MRP reversal, sEH inh, sEH activator)
Cc1nnc(NC(=O)c2ccccc2Br)s1	MRP-1 activ 6.0
N#CCCNC(=O)Cn1c(COc2ccc(Cl)cc2)nc2ccccc21	MRP-1 activ 5.6 (no result: MRP reversal, sEH inh, sEH activator)
O=C(Cn1c(COc2ccc(Cl)cc2)nc2ccccc21)NCC(F)(F)F	MRP-1 activ 5.6 (no result: MRP reversal, sEH inh, sEH activator)
Cc1cccc(OCCC(=O)Nc2ccc(F)c(Cl)c2)c1	none (no result: MRP reversal, sEH inh, sEH activator)
CCOc1ccc2nc(SCC#N)c(C#N)cc2c1	MRP-1 activ 5.0
CCOC(=O)Cc1csc(NC(=S)NC(=O)C(C)(C)C)n1	MRP-1 activ 12.9 (no result: MRP reversal, sEH inh, sEH activator)
Cc1cccc(NC(=O)/C(=C\c2ccc([N+](=O)[O-])o2)NC(=O)c2ccc(Cl)cc2)c1	MRP-1 activ 5.7 (no result: MRP reversal, sEH inh, sEH activator)
S=C(c1ccc(-c2ccccc2Cl)o1)N1CCCCC1	MRP-1 activ 5.3 (no result: MRP reversal, sEH inh, sEH activator)
CCc1nnc(NC(=O)C2CCCN2S(=O)(=O)c2ccc(F)cc2)s1 (stereo unspecified)	MRP-1 activ 5.8 (no result: sEH inh, sEH activator)
Cc1ccc(C)c(N2CCN(C(=O)c3ccc4nc(-c5ccco5)c(-c5ccco5)nc4c3)CC2)c1	MRP-1 activ 9.9
COC(=O)c1sc2nc3c(cc2c1N)C(=O)CC(C)(C)C3	none
CN1CCN(C(=O)CSc2ccc(C(F)(F)F)cc2[N+](=O)[O-])CC1	none (no result: MRP reversal, sEH inh, sEH activator)
O=C(/C=C/NNC(=O)c1ccccc1)c1ccc(Br)cc1	MRP-1 activ 6.0
CCOC(=O)c1c(-c2ccc(F)cc2)csc1NC(=O)c1c(-c2ccccc2)noc1C	MRP-1 activ 7.5 (no result: MRP reversal, sEH inh, sEH activator)
COc1ccccc1OCC(=O)N1CCN(c2ccccc2OC)CC1	none (no result: sEH inh, sEH activator)
O=C(Nc1ccc(N2CCOCC2)cc1)Nc1ccc(Cl)c(Cl)c1	sEH inh 82.1
CN(C)c1nc(N(C)C)nc(N(C#N)CN2C(=O)c3ccccc3C2=O)n1	none (no result: MRP reversal, sEH inh, sEH activator)
COc1ccc(-c2nc3cc(NC(=O)Cc4ccc(OC)c(OC)c4)ccc3o2)cc1	sEH inh 80.1
CC(=O)C1=C(C)N=c2s/c(=C/c3ccc4c(c3)OCO4)c(=O)n2C1c1ccc(N(C)C)cc1 (stereo unspecified)	none (no result: MRP-1 activ, sEH inh, sEH activator)
COc1ccccc1-c1nc(C#N)c(N2CCc3ccccc3C2)o1	MRP-1 activ 5.3
O=C(Nc1ccc(Oc2nnc(-c3ccccc3)c3ccccc23)cc1)c1ccccc1	none (no result: MRP reversal, sEH inh, sEH activator)
COc1nc(OC)nc(Oc2ccc([N+](=O)[O-])cc2Cl)n1	none (no result: MRP reversal, sEH inh, sEH activator)
COc1ccccc1NS(=O)(=O)c1cccc(C(=O)NN)c1	sEH inh 94
O=C(NCC1CCCC(CNC(=O)N2CCc3ccccc32)C1)N1CCc2ccccc21 (stereo unspecified)	sEH inh 92 (no result: MRP reversal)
COc1ccc(C2C(C#N)=C(N)SC(N)=C2C#N)cc1OC	none
COc1ccc(C2CC(c3ccc(Br)cc3)Nc3nc(N)nn32)cc1 (stereo unspecified)	none
Cc1cc(C)c(NC(=O)c2sc3nc4c(cc3c2N)C(=O)CC(C)(C)C4)c(C)c1	MRP-1 activ 5.4 (no result: MRP reversal, sEH inh, sEH activator)
COc1ccccc1N1CCN(C(=O)c2ccc3nc(-c4ccco4)c(-c4ccco4)nc3c2)CC1	none
CCOC(=O)C1CCC(CNCc2ccc(Cl)cc2)CC1 (stereo unspecified)	none (no result: MRP reversal, sEH inh, sEH activator)
O=C(Nc1ccc(Cl)cc1)Nc1ccc(N2CCOCC2)cc1	none
COc1ccc(C(=O)Nc2nc3ccccc3[nH]2)cc1OC	MRP reversal 64.1
CCN(c1ccccc1)S(=O)(=O)c1cc(C(=O)Oc2ccc3c(C)cc(=O)oc3c2)ccc1C	none (no result: MRP reversal, sEH inh, sEH activator)
O=C(N/N=C/c1cc([N+](=O)[O-])cc([N+](=O)[O-])c1O)/C(=C\c1cccs1)NC(=O)c1ccccc1	MRP-1 activ 4.8 (no result: MRP reversal, sEH inh, sEH activator)
